# PubChem BioAssay (NCATS)
# Inconclusive results are not listed. Active and inactive are the calls of the source. The call rests on the fitted dose curve; in most records, active means well fitted curve in the direction sought with a large enough effect; inconclusive means small, poorly fitted or top-dose-only effect, or another doubt; inactive means no such curve, though single readings can be large; an effect the other way counts as inactive or inconclusive.
# Key:
# [1] = qHTS of pediatric cancer cell lines to identify multiple opportunities for drug repurposing: Confirmatory screen for NB-EBc1 cells (AID 1347115);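 further: cells exposed to compound for 48 h before the viability read; nearly all actives have a fitted effect of over 45% in size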
# Method in brief: (§1)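 Cells (500-1,000/well) rested 5 h, then received compounds for 48 h; metabolically active cells were measured by CellTiter-Glo luminescence. Final concentrations spanned up to 46 µM (MIPE, 11-point) or 0.59 nM-46 µM (NPC, 8-point) in primary screens, 11-point in follow-ups.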
# [2] = qHTS of pediatric cancer cell lines to identify multiple opportunities for drug repurposing: Confirmatory screen for SJ-GBM2 cells (AID 1347116); further: nearly all actives have a fitted effect of over 60% in size
# Method in brief: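 Viability measured as metabolically active cells via CellTiter-Glo luminescence following 48 hours of compound exposure, 11-point dilutions in confirmatory testing. 500-1,000 cells/well plated 5 hours before dosing; controls were DMSO and 2.3 µM bortezomib.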
# [3] = qHTS of pediatric cancer cell lines to identify multiple opportunities for drug repurposing: Confirmatory screen for BT-37 cells (AID 1347117); further: nearly all actives have a fitted effect of over 55% in size
# Method in brief: as §1
# [4] = qHTS of pediatric cancer cell lines to identify multiple opportunities for drug repurposing: Confirmatory screen for TC32 cells (AID 1347118);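 further: cells exposed to compound for 48 h before the read; nearly all actives have a fitted effect of over 65% in size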
# Method in brief: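 Luminescent ATP read-out (CellTiter-Glo) of metabolically active TC32 cells after 48 h exposure. Concentration-response curves came from 11-point (MIPE, 0.78 nM–46 µM) or 8-point (NPC, 0.59 nM–46 µM) primary titrations; follow-up used 11 points.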
# [5] = qHTS of pediatric cancer cell lines to identify multiple opportunities for drug repurposing: Confirmatory screen for control Hh wild type fibroblast cells (AID 1347121); further: nearly all actives have a fitted effect of over 70% in size
# Method in brief: as §1
# [6] = qHTS of pediatric cancer cell lines to identify multiple opportunities for drug repurposing: Confirmatory screen for U-2 OS cells (AID 1347122); further: nearly all actives have a fitted effect of over 65% in size
# Method in brief: as §1
# [7] = qHTS of pediatric cancer cell lines to identify multiple opportunities for drug repurposing: Confirmatory screen for Rh41 cells (AID 1347123);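 further: 48 h compound exposure; nearly all actives have a fitted effect of over 60% in size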
# Method in brief: as §1
# [8] = qHTS of pediatric cancer cell lines to identify multiple opportunities for drug repurposing: Confirmatory screen for RD cells (AID 1347124);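 further: cells exposed to compound for 48 h before viability readout; nearly all actives have a fitted effect of over 65% in size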
# Method in brief: as §1
# [9] = qHTS of pediatric cancer cell lines to identify multiple opportunities for drug repurposing: Confirmatory screen for Rh18 cells (AID 1347125); further: nearly all actives have a fitted effect of over 55% in size
# Method in brief: as §1
# [10] = qHTS of pediatric cancer cell lines to identify multiple opportunities for drug repurposing: Confirmatory screen for Rh30 cells (AID 1347126); further: nearly all actives have a fitted effect of over 55% in size
# Method in brief: as §1
# [11] = qHTS of pediatric cancer cell lines to identify multiple opportunities for drug repurposing: Confirmatory screen for Saos-2 cells (AID 1347127); further: nearly all actives have a fitted effect of over 60% in size
# Method in brief: as §1
# [12] = qHTS of pediatric cancer cell lines to identify multiple opportunities for drug repurposing: Confirmatory screen for OHS-50 cells (AID 1347128);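 further: compound exposure lasted 48 h at 37 degrees C; nearly all actives have a fitted effect of over 55% in size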
# Method in brief: as §1
# [13] = qHTS of pediatric cancer cell lines to identify multiple opportunities for drug repurposing: Confirmatory screen for SK-N-SH cells (AID 1347129);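 further: cells exposed to compound for 48 h before viability read; nearly all actives have a fitted effect of over 60% in size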
# Method in brief: as §1
# [14] = test system: Zika virus NS2B-NS3 protease; experiment: Primary screen GU AMC qHTS for Zika virus inhibitors (AID 1347154); further: nearly all actives have a fitted effect of over 70% in size
# Method in brief: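 Fluorogenic AMC-substrate cleavage by noncovalent NS2B-NS3 protease complex (25 nM, pH 8.0 Tris buffer with Tween 20) followed for 15 minutes at room temperature (~20% conversion). Percent inhibition from ex340/em450 signal change, fitted by 4-parameter Hill equation.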
# [15] = qHTS of pediatric cancer cell lines to identify multiple opportunities for drug repurposing: Confirmatory screen for MG 63 (6-TG R) cells (AID 1347119); further: nearly all actives have a fitted effect of over 55% in size
# Method in brief: as §1
# Furin (Homo sapiens) = Furin (Homo sapiens) (UniProt P09958); experiment: Furin counterscreen qHTS for Zika virus inhibitors (AID 1347149); further: nearly all actives have a fitted effect of over 70% in size
# Method in brief: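 Counterscreen measures cleavage of 2 microM BOC-RVRR-AMC, below its ~15 microM Km, by 5 nM full-length human furin at pH 7.0 after a 15-min compound preincubation. Inhibition derives from the 15-min fluorescence increase at 37C.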
# [16] = test system: Zika virus NS2B-NS3 protease (linked construct); experiment: Confirmatory screen NINDS AMC qHTS for Zika virus inhibitors (AID 1347152); further: nearly all actives have a fitted effect of over 70% in size
# Method in brief: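 Concentration-response confirmation used the NINDS linked protease (NS2B hydrophilic domain joined to NS3 protease domain), 1 nM, with a 15-min compound preincubation. Substrate, Nle-KRR-AMC at 10 microM, was read by UV fluorescence before and after 15 min.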
# Potency means the concentration at half of the fitted maximal effect.
# Sequence of Furin (Homo sapiens) (P09958 whole entry, looked up): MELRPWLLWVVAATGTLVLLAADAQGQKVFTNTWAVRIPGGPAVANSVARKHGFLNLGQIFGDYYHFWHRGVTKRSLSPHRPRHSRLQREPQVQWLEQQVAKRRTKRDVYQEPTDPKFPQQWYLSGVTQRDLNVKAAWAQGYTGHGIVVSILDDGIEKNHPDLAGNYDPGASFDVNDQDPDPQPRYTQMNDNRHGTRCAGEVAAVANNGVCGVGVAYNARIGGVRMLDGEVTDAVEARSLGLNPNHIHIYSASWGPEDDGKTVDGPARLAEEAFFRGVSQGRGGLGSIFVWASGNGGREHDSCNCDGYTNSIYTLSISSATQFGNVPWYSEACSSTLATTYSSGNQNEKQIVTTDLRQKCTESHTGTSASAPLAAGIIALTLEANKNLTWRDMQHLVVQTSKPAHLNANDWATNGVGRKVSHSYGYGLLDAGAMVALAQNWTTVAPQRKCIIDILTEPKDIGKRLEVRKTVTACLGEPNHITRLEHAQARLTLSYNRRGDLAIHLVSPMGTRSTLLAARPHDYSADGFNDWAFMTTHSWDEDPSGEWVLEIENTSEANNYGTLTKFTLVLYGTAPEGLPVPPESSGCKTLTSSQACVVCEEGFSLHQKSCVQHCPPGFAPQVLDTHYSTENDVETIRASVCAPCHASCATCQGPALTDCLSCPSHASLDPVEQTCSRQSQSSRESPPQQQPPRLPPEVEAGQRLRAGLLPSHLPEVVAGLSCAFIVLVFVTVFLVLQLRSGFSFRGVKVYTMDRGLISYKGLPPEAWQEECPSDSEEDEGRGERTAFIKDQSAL
Structure (SMILES),Potency [1],Potency [2],Potency [3],Potency [4],Potency [5],Potency [6],Potency [7],Potency [8],Potency [9],Potency [10],Potency [11],Potency [12],Potency [13],Potency [14],Potency [15],Potency (Furin (Homo sapiens)),Potency [16]
CNC(=O)c1ccccc1Nc1nc(Nc2ccc(N3CCOCC3)cc2OC)ncc1Cl,8.27 µM (active),9.27 µM (active),13.1 µM (active),0.827 µM (active),inactive,13.1 µM (active),0.928 µM (active),0.827 µM (active),4.14 µM (active),inactive,1.47 µM (active),2.93 µM (active),1.18 µM (active),inactive,–,–,–
CC[C@H]1CN2CCc3cc(OC)c(OC)cc3[C@H]2C[C@@H]1C[C@@H]1NCCc2cc(OC)c(OC)cc21,0.657 µM (active),0.522 µM (active),0.293 µM (active),0.233 µM (active),inactive,0.928 µM (active),1.47 µM (active),0.369 µM (active),–,5.85 µM (active),0.928 µM (active),0.414 µM (active),0.332 µM (active),inactive,0.827 µM (active),–,–
Nc1ccccc1NC(=O)c1ccc(CNc2nccc(-c3cccnc3)n2)cc1,inactive,1.47 µM (active),inactive,–,inactive,0.414 µM (active),–,1.65 µM (active),1.17 µM (active),1.65 µM (active),–,–,–,inactive,inactive,–,–
C=CC(=O)Nc1cccc(Oc2nc(Nc3ccc(N4CCN(C)CC4)cc3OC)ncc2Cl)c1,inactive,11.7 µM (active),20.8 µM (active),–,inactive,–,16.5 µM (active),–,20.8 µM (active),13.1 µM (active),23.3 µM (active),–,18.7 µM (active),inactive,23.3 µM (active),–,–
C[C@@H](Oc1cc(-n2cnc3ccc(CN4CCN(C)CC4)cc32)sc1C(N)=O)c1ccccc1C(F)(F)F,0.24 µM (active),10.4 µM (active),0.24 µM (active),0.0537 µM (active),42.7 µM (active),–,4.14 µM (active),–,47.9 µM (active),13.1 µM (active),–,0.0759 µM (active),13.2 µM (active),inactive,0.0603 µM (active),–,–
C[C@@]12O[C@@H](C[C@]1(O)CO)n1c3ccccc3c3c4c(c5c6ccccc6n2c5c31)CNC4=O,5.85 µM (active),18.5 µM (active),2.93 µM (active),0.657 µM (active),18.5 µM (active),0.737 µM (active),8.27 µM (active),–,3.69 µM (active),2.33 µM (active),1.31 µM (active),4.65 µM (active),5.26 µM (active),21.5 µM (active),1.47 µM (active),7.62 µM (active),24.1 µM (active)
CC[C@@H]1C(=O)N(C)c2cnc(Nc3ccc(C(=O)NC4CCN(C)CC4)cc3OC)nc2N1C1CCCC1,3.29 µM (active),1.04 µM (active),0.131 µM (active),0.0522 µM (active),18.5 µM (active),–,–,0.0465 µM (active),18.5 µM (active),–,0.0369 µM (active),0.0522 µM (active),6.62 µM (active),inactive,–,–,–
CC1(C)OC2=C(C(=O)c3ccccc3C2=O)[C@H](NCc2ccccc2)[C@H]1O,9.27 µM (active),7.37 µM (active),5.22 µM (active),4.14 µM (active),13.1 µM (active),1.85 µM (active),2.93 µM (active),8.27 µM (active),7.37 µM (active),–,8.27 µM (active),7.37 µM (active),5.9 µM (active),inactive,16.5 µM (active),–,–
C=CC(=O)Nc1cc2c(Nc3ccc(F)c(Cl)c3)ncnc2cc1C#CC(C)(C)N1CCN(C)CC1,15.1 µM (active),6.03 µM (active),3.02 µM (active),–,19.1 µM (active),4.79 µM (active),2.69 µM (active),6.03 µM (active),6.03 µM (active),3.8 µM (active),4.27 µM (active),6.03 µM (active),4.29 µM (active),–,–,–,–
Nc1ccccc1NC(=O)c1ccc(CNC(=O)OCc2cccnc2)cc1,30.2 µM (active),13.5 µM (active),3.02 µM (active),–,–,0.135 µM (active),2.4 µM (active),13.5 µM (active),7.59 µM (active),19.1 µM (active),2.14 µM (active),10.7 µM (active),–,inactive,2.4 µM (active),–,–
COC(=O)[C@]12CCC(C)(C)C[C@@H]1[C@@H]1C(=O)C=C3[C@@]4(C)C=C(C#N)C(=O)C(C)(C)[C@@H]4CC[C@@]3(C)[C@]1(C)CC2,5.85 µM (active),4.14 µM (active),3.69 µM (active),3.29 µM (active),7.37 µM (active),2.08 µM (active),2.33 µM (active),1.65 µM (active),5.22 µM (active),3.29 µM (active),3.69 µM (active),5.22 µM (active),2.09 µM (active),–,–,–,–
NC(=O)Nc1cc(-c2cccc(F)c2)sc1C(=O)N[C@H]1CCCNC1,1.65 µM (active),1.04 µM (active),0.827 µM (active),0.737 µM (active),20.8 µM (active),1.17 µM (active),1.47 µM (active),–,6.57 µM (active),–,1.65 µM (active),0.737 µM (active),3.72 µM (active),–,1.04 µM (active),–,–
